From publication PMC7862700, “An all-to-all approach to the identification of sequence-specific readers for epigenetic DNA modifications on cytosine”

Legend:
Test in all cases: DAPPL (digital affinity profiling via proximity ligation, sequencing); 10 mM Tris-HCl pH 7.5, 50 mM NaCl, 1 mM DTT, 4% glycerol, room temperature, 30 min; GST-TFs on glutathione beads, 16-mer random dsDNA library, 0.1% formaldehyde crosslink after washing; high values mean tight binding
FEV = target: T1, FEV (Homo sapiens, UniProt Q99581 1-238); details: protein: recombinant; tags: N-terminal GST; dsDNA, one strand shown
T1 sequence: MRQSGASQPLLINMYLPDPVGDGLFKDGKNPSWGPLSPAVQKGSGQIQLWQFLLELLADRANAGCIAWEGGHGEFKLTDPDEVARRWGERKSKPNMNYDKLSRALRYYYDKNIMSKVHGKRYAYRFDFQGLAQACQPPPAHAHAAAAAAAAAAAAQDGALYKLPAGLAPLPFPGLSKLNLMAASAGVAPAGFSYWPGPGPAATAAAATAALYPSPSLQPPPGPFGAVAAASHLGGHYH
Summary of the method: (§1)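 Sequencing on an Illumina NextSeq500 followed washing, crosslinking with 0.1% formaldehyde, proximity ligation (BsaI/T4 ligase, 1 h, 37 °C) and PCR amplification of pools that had been incubated for 30 min at room temperature with 200 nmole of a random double-stranded 16-mer DNA library in Tris/NaCl/DTT/glycerol buffer. Each pool held DNA-barcoded human transcription factors, expressed in yeast as GST fusions and captured on glutathione beads, plus a tag-only sample. Binding signal is a hexamer's read frequency for a factor divided by its frequency in the tag-only sample.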

ETV5 = ETV5 (Homo sapiens, UniProt P41161 1-510); details: protein: recombinant; tags: N-terminal GST; dsDNA, one strand shown
Chain of ETV5 (P41161 whole entry): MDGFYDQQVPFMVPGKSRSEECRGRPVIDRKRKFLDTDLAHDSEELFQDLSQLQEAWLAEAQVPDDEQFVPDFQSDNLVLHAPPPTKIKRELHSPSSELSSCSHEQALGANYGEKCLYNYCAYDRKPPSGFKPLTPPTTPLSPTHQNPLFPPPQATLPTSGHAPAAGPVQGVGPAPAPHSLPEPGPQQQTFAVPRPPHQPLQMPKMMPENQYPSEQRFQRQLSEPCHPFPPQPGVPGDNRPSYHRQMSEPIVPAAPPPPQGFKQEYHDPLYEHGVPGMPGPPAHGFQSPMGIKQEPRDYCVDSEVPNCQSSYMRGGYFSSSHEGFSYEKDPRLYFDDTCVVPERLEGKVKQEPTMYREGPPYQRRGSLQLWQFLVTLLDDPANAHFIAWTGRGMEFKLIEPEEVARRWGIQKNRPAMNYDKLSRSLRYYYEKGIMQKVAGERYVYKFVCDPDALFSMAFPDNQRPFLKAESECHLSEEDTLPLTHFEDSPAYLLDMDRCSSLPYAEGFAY
Summary of the method: as §1

HSF1 = HSF1 (Homo sapiens, UniProt Q00613 1-529); details: protein: recombinant; tags: N-terminal GST; chain copies: 3; dsDNA, one strand shown
Chain of HSF1 (Q00613 whole entry): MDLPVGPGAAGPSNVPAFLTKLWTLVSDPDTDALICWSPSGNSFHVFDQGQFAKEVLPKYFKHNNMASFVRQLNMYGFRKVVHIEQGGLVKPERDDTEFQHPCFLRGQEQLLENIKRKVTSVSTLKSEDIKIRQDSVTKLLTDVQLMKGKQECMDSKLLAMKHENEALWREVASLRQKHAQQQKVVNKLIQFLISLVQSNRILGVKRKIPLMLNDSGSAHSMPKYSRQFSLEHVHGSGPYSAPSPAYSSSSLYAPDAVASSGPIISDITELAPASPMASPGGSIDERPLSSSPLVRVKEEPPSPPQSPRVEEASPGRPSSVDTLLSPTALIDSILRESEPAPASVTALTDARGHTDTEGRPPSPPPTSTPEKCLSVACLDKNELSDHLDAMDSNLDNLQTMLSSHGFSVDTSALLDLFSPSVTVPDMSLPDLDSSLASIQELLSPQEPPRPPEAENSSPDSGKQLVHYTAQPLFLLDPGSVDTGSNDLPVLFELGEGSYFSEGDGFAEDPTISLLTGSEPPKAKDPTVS
Summary of the method: as §1

SPIC = target: T2, SPIC (Homo sapiens, UniProt Q8N5J4 1-248); details: protein: recombinant; tags: N-terminal GST; dsDNA, one strand shown
T2 sequence: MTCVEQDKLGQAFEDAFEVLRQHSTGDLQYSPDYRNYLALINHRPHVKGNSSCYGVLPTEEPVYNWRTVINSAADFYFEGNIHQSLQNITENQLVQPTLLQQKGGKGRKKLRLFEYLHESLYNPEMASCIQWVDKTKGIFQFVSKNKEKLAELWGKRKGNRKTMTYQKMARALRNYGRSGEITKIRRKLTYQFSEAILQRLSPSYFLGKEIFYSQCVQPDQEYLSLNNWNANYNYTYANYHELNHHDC
Summary of the method: as §1

ELF4 = ELF4 (Homo sapiens, UniProt Q99607 1-663); details: protein: recombinant; tags: N-terminal GST; dsDNA, one strand shown
Chain of ELF4 (Q99607 whole entry): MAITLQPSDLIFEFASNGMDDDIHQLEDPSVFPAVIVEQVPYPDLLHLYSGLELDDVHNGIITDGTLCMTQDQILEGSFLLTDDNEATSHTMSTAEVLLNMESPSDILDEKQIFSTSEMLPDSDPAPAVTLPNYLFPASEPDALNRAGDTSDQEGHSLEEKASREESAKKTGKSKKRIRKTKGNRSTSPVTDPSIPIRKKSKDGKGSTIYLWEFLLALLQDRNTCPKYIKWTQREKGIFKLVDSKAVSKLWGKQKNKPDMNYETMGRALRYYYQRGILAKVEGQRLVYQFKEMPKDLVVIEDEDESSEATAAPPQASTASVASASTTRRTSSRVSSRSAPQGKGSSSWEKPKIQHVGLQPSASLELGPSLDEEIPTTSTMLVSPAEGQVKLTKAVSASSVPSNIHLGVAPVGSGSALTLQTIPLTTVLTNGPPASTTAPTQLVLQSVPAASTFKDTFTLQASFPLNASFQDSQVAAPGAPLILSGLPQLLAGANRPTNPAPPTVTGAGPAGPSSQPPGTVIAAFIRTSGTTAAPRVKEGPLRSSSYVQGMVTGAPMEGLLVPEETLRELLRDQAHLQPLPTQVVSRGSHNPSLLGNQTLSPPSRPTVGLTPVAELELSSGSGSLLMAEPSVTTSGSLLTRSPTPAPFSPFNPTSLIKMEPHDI
Summary of the method: as §1

ELK4 = target: T3, ELK4 (Homo sapiens, UniProt P28324-2 1-405); details: protein: recombinant; tags: N-terminal GST; dsDNA, one strand shown
T3 sequence: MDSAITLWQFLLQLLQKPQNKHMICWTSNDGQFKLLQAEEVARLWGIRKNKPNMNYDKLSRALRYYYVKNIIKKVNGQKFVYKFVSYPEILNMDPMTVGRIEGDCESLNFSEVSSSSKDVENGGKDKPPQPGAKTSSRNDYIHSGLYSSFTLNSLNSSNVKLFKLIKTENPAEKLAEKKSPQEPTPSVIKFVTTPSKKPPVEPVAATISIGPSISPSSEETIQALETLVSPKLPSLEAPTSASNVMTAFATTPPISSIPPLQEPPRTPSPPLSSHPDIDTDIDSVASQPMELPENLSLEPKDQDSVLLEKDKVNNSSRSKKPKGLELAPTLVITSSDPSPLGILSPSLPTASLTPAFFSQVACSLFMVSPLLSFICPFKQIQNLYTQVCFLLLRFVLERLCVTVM
Summary of the method: as §1

ETV2 = target: T4, ETV2 (Homo sapiens, UniProt O00321 1-342); details: protein: recombinant; tags: N-terminal GST; dsDNA, one strand shown
T4 sequence: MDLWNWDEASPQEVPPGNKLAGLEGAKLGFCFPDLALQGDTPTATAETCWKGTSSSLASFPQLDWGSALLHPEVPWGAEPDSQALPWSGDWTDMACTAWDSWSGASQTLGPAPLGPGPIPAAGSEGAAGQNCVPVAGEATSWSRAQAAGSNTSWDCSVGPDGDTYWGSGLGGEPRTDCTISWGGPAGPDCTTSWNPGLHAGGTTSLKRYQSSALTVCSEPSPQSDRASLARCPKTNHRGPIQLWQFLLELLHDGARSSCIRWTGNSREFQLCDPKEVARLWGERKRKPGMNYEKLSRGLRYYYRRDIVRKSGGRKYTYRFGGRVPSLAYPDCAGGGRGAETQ
Summary of the method: as §1

ELF3 = target: T5, ELF3 (Homo sapiens, UniProt P78545 1-371); details: protein: recombinant; tags: N-terminal GST; dsDNA, one strand shown
T5 sequence: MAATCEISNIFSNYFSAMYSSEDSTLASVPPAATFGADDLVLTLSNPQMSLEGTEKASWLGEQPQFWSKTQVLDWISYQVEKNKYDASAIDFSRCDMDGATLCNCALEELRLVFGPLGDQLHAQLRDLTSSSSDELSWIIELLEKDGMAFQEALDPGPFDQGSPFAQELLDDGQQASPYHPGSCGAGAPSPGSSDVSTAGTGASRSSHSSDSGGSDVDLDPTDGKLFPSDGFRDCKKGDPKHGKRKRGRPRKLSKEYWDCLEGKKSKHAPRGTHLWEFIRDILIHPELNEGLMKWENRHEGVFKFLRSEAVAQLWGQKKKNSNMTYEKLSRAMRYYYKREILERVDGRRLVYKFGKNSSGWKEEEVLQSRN
Summary of the method: as §1

CRX = CRX (Homo sapiens, UniProt O43186 1-299); details: protein: recombinant; tags: N-terminal GST; dsDNA, one strand shown
Chain of CRX (O43186 whole entry): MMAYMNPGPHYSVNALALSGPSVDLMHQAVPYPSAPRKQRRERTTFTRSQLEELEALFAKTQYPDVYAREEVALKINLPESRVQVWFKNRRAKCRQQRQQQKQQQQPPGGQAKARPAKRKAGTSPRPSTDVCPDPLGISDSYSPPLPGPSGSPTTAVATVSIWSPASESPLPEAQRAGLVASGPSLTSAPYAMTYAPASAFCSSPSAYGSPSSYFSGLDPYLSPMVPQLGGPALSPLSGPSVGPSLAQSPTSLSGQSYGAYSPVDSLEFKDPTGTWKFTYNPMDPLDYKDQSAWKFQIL
Summary of the method: as §1

ETV1 = ETV1 (Homo sapiens, UniProt P50549 1-477); details: protein: recombinant; tags: N-terminal GST; dsDNA, one strand shown
Chain of ETV1 (P50549 whole entry): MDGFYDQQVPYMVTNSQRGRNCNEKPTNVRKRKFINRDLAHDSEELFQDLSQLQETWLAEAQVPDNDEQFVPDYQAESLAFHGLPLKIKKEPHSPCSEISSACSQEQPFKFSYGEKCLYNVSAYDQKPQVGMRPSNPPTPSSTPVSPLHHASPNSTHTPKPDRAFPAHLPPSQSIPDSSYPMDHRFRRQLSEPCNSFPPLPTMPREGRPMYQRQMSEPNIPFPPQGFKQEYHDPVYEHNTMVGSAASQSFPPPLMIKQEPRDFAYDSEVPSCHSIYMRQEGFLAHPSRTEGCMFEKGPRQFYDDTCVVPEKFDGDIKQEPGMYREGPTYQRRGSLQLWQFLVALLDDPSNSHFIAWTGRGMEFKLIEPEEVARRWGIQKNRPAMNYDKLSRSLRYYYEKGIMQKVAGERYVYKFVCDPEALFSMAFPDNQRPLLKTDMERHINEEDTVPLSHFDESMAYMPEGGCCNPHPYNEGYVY
Summary of the method: as §1

ERF = target: T6, ERF (Homo sapiens, UniProt P50548 1-548); details: protein: recombinant; tags: N-terminal GST; dsDNA, one strand shown
T6 sequence: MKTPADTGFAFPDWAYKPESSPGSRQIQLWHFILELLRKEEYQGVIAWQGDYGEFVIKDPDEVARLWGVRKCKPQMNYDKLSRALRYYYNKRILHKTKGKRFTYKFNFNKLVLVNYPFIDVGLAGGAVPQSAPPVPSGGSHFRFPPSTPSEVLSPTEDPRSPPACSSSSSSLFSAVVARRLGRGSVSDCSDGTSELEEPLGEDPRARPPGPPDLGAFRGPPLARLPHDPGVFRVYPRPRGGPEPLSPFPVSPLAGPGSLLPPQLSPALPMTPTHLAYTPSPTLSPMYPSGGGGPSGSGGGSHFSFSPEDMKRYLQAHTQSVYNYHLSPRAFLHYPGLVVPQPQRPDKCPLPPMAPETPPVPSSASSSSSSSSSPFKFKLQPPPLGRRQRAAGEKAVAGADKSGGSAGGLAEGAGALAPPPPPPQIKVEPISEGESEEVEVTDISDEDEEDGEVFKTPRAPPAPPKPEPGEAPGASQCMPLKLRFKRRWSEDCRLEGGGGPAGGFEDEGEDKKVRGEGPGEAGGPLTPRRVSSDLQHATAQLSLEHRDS
Summary of the method: as §1

ETV3L = target: T7, ETV3L (Homo sapiens, UniProt Q6ZN32 1-361); details: protein: recombinant; tags: N-terminal GST; dsDNA, one strand shown
T7 sequence: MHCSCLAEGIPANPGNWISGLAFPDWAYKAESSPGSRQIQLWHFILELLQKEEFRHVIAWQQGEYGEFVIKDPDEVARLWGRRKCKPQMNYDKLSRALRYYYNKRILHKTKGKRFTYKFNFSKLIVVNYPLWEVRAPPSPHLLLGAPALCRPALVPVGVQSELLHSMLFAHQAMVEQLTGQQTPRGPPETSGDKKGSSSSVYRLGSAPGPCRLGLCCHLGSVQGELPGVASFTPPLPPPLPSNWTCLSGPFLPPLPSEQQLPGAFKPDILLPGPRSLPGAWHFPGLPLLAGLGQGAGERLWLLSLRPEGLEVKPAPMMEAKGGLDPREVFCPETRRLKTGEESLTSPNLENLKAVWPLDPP
Summary of the method: as §1

ETS2 = target: T8, ETS2 (Homo sapiens, UniProt P15036 1-469); details: protein: recombinant; tags: N-terminal GST; dsDNA, one strand shown
T8 sequence: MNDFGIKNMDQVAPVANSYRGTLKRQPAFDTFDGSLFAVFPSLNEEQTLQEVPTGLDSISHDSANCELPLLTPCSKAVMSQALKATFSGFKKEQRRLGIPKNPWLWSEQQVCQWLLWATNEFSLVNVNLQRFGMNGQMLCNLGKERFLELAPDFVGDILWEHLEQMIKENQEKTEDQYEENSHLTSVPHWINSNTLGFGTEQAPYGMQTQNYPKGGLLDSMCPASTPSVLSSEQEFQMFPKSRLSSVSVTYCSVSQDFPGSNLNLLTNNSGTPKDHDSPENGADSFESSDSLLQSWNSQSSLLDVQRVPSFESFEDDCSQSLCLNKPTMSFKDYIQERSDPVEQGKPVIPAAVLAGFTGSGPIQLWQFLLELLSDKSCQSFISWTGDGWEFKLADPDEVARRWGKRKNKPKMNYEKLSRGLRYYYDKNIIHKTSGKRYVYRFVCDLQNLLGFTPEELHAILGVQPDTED
Summary of the method: as §1

SPDEF = target: T9, SPDEF (Homo sapiens, UniProt O95238 1-335); details: protein: recombinant; tags: N-terminal GST; dsDNA, one strand shown
T9 sequence: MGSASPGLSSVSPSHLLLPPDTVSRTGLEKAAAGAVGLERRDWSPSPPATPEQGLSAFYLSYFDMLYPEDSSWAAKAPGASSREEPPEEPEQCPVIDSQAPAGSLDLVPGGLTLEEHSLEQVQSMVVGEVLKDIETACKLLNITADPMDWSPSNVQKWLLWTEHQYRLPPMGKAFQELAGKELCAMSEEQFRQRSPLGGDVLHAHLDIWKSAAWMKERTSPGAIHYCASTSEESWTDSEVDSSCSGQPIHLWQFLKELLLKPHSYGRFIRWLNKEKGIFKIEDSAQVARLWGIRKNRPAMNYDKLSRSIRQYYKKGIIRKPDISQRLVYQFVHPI
Summary of the method: as §1

ETV7 = target: T10, ETV7 (Homo sapiens, UniProt Q9Y603 1-341); details: protein: recombinant; tags: N-terminal GST; dsDNA, one strand shown
T10 sequence: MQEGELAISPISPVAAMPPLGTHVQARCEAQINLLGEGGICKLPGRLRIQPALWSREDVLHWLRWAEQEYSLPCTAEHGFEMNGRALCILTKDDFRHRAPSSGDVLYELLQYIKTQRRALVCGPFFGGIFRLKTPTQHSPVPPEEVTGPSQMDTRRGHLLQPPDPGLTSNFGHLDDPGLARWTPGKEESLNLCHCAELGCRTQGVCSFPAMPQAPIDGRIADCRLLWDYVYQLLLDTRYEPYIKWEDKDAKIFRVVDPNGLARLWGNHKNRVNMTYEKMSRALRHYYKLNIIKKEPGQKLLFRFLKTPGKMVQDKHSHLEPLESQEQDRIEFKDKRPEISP
Summary of the method: as §1

ELF5 = target: T11, ELF5 (Homo sapiens, UniProt Q9UKW6-2 1-255); details: protein: recombinant; tags: N-terminal GST; dsDNA, one strand shown
T11 sequence: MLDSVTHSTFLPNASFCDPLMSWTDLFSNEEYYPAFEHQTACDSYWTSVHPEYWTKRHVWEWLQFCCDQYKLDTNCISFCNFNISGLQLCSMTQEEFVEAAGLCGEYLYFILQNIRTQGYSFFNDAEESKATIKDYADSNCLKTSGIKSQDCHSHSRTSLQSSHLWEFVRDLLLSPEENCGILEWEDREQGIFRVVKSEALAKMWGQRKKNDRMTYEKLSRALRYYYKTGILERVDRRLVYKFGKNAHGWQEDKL
Summary of the method: as §1

ETV3 = target: T12, ETV3 (Homo sapiens, UniProt P41162-2 1-143); details: protein: recombinant; tags: N-terminal GST; dsDNA, one strand shown
T12 sequence: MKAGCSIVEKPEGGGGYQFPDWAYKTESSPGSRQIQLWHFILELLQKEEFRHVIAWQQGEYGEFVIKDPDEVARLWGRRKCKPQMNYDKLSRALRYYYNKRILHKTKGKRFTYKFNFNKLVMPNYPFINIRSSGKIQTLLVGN
Summary of the method: as §1

ETV6 = ETV6 (Homo sapiens, UniProt P41212 1-452); details: protein: recombinant; tags: N-terminal GST; dsDNA, one strand shown
Chain of ETV6 (P41212 whole entry): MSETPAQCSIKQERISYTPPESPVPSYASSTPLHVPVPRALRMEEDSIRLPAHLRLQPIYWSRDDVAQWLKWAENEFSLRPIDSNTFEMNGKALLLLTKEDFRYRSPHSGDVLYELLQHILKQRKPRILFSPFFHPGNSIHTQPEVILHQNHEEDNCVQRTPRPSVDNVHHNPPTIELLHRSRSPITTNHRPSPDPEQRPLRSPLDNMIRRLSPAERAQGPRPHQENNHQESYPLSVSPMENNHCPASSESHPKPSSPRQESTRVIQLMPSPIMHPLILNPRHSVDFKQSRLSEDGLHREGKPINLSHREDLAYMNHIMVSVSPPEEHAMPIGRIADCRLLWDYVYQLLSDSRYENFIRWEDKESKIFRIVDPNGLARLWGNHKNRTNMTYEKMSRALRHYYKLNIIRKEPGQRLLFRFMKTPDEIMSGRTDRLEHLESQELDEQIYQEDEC
Summary of the method: as §1

Q: Which results are given for CCTAAC?
A: binding signal (FEV): 1.38 fold enrichment (6-mer frequency, TF over GST control); binding signal (ETV5): 1.42 fold enrichment (6-mer frequency, TF over GST control); binding signal (HSF1): 1.19 fold enrichment (6-mer frequency, TF over GST control); binding signal (SPIC): 1.49 fold enrichment (6-mer frequency, TF over GST control); binding signal (ELF4): 1.53 fold enrichment (6-mer frequency, TF over GST control); binding signal (ELK4): 1.36 fold enrichment (6-mer frequency, TF over GST control); binding signal (ETV2): 1.41 fold enrichment (6-mer frequency, TF over GST control); binding signal (ELF3): 1.51 fold enrichment (6-mer frequency, TF over GST control); binding signal (CRX): 1.25 fold enrichment (6-mer frequency, TF over GST control); binding signal (ETV1): 1.35 fold enrichment (6-mer frequency, TF over GST control); binding signal (ERF): 1.53 fold enrichment (6-mer frequency, TF over GST control); binding signal (ETV3L): 1.45 fold enrichment (6-mer frequency, TF over GST control); binding signal (ETS2): 1.38 fold enrichment (6-mer frequency, TF over GST control); binding signal (SPDEF): 1.41 fold enrichment (6-mer frequency, TF over GST control); binding signal (ETV7): 1.25 fold enrichment (6-mer frequency, TF over GST control); binding signal (ELF5): 1.39 fold enrichment (6-mer frequency, TF over GST control); binding signal (ETV3): 1.32 fold enrichment (6-mer frequency, TF over GST control); binding signal (ETV6): 1.3 fold enrichment (6-mer frequency, TF over GST control)
